Data: PubChem BioAssay
Measured potencies and affinities stand elsewhere. Results filed as inconclusive are left out. Calls of active or inactive are those of the source. How the calls were made is not given here.

experiment: non-specific cell cytotoxicity, dose response, cytotoxicity control for PAX8 inhibitor project, plate reader, dry powder samples (AID 743021); conditions: cell line, non-specific cytotoxicity counter-screen; series mostly up to 35 µM

| SMILES | outcome |
| --- | --- |
| COc1cccc(/C=C2\SC(=S)N(CCC(=O)NCCc3ccc(O)cc3)C2=O)c1 | inactive |
| FC(F)(F)c1nnc2c(Sc3ccccc3)nc3ccc(Cl)cc3n12 | inactive |
| Cc1ccc(NC(=O)c2ccc([N+](=O)[O-])s2)cc1S(=O)(=O)N1CCOCC1 | inactive |
| C[C@@H]1CCCCO[C@@H](CN(C)Cc2ccc3c(c2)OCO3)[C@H](C)CN([C@@H](C)CO)C(=O)c2cc(NC(=O)Nc3ccc(C(F)(F)F)cc3)ccc2O1 | inactive |
| COc1ccc(Br)cc1/C=C/C(=O)c1ccc(NC(C)=O)cc1 | inactive |
| O=C(CCCN1C(=O)/C(=C/c2cccc(Br)c2)SC1=S)Nc1cccnc1 | inactive |
| C[C@H](CO)N1C[C@H](C)[C@@H](CN(C)Cc2ccncc2)Oc2ccc(NC(=O)Nc3ccc(C(F)(F)F)cc3)cc2CC1=O | inactive |
| COc1ccc(O)c(/C=N/NC(=O)c2ccc(N3CCCC3=O)cc2)c1 | inactive |
| CCCCn1cnc2c(c(-c3ccccc3)c(-c3ccccc3)n2Cc2ccco2)c1=N | inactive |
| COc1cc(/C=N/NC(=O)c2ccc(CN3C(=O)c4cccc5cccc3c45)cc2)cc(OC)c1O | inactive |
| CC(=O)OC(C)(C)/C=C/C(=O)[C@](C)(O)C1[C@H](O)C[C@@]2(C)C3CC=C4C(C=C(O[C@@H]5O[C@H](CO)[C@@H](O)[C@H](O)[C@H]5O)C(=O)C4(C)C)[C@]3(C)C(=O)C[C@]12C (some centres undefined) | inactive |
| COC(=O)C12OCC34C(CC5C(C)=C(O)C(=O)CC5(C)C3C(O)C1O)OC(=O)C(OC(=O)C=C(C)C)C24 (centres undefined) | inactive |
| O=C(NCc1cccnc1)/C(=C\c1ccc(-c2ccc(Cl)c(Cl)c2)o1)S(=O)(=O)c1ccccc1 | inactive |
| Oc1ccc(C[C@H]2CNC(=S)N2CC2CCCN2C[C@H](Cc2ccccc2)N2C[C@H](Cc3ccc(O)cc3)N(CCc3ccccc3)C2=S)cc1 (some centres undefined) | inactive |
| O=C(C[C@@H]1C[C@H]2c3cc(NS(=O)(=O)c4ccc(F)cc4)ccc3O[C@H]2[C@@H](CO)O1)NCc1ccc(Oc2ccccc2)cc1 | inactive |
| CCCCn1nc(C(=O)Nc2cc(C(F)(F)F)ccc2N2CCOCC2)ccc1=O | inactive |
| CCN(c1nc(N)c(C(=O)N=C(N)N)nc1Cl)C(C)C | inactive |

| SMILES | outcome |
| --- | --- |
| CC(C)=CCC/C(C)=C/CNC(=O)C[C@H]1C[C@H](C(=O)N2CCOCC2)[C@@]2(C)c3[nH]c4ccc(Cl)cc4c3CCN2C1=O | inactive |
| NC(=O)[C@H]1CC2(CC(c3cccc(NC(=O)COc4ccc(Cl)cc4)c3)=NO2)CN1C(=O)C(c1ccccc1)c1ccccc1 (some centres undefined) | inactive |
| CC1=C(C(=O)OC2CCCCC2)C(c2cccnc2)n2ncnc2N1 (centres undefined) | inactive |
| COC(C(=O)C(O)C(C)O)C1Cc2cc3cc(OC4CC(OC5CC(O)C(O)C(C)O5)C(O)C(C)O4)c(C)c(O)c3c(O)c2C(=O)C1OC1CC(OC2CC(OC3CC(O)C(OC)C(C)O3)C(O)C(C)O2)C(O)C(C)O1 (centres undefined) | inactive |
| O=C(NCCC1CCCCN1S(=O)(=O)c1ccc(Cl)cc1)C(=O)NCc1ccncc1 (centres undefined) | inactive |
| O=C(OCC(=O)N1CCN(C(=O)c2ccco2)CC1)c1cccc(S(=O)(=O)N2CCc3ccccc32)c1 | inactive |
| O=C(O)c1cccc(N/N=C/c2cccs2)c1 | inactive |
| CN(Cc1ccccc1)N=Nc1nc[nH]c1C(N)=O | inactive |
| CCc1ccc(CNC(=O)C2CCCN(c3nnc(C)c4c(C)n(-c5ccccc5)nc34)C2)cc1 (centres undefined) | inactive |
| COc1ccc(NS(=O)(=O)c2ccc(N3CCCC3)c(NC(=S)Nc3ccc(SC(F)F)cc3)c2)cc1 | inactive |
| Cc1ccc(S(=O)(=O)Nc2ccc3c(c2)C(=O)N([C@H](C)CO)C[C@H](C)[C@@H](CN(C)S(=O)(=O)c2ccc(C)cc2)OCCCC[C@H](C)O3)cc1 | inactive |
| C[C@@H](NC(=O)c1nc[nH]c1C(=O)N[C@@H](Cc1ccccc1)C(=O)OC(C)(C)C)c1ccccc1 | inactive |
| COc1nn(-c2ccccc2)c(=O)c(Cl)c1Cl | inactive |
| C=C(C)C(=O)OC1(C(F)(F)F)Oc2cc(C)ccc2NC1=O (centres undefined) | inactive |
| CCO[C@H]1OC(C(=O)N2CCN(Cc3ccccc3)CC2)=C[C@@H](c2ccc(C(F)(F)F)cc2)[C@@H]1CCCO | inactive |
| C[C@@H]1CCCCO[C@@H](CN(C)Cc2ccc(Cl)c(Cl)c2)[C@H](C)CN([C@@H](C)CO)C(=O)c2cc(NC(=O)CCC(F)(F)F)ccc2O1 | inactive |
| Cc1ccc(C)c(N2CCN(C(=O)CCCCCn3c(=S)[nH]c4ccc(N5CCOCC5)cc4c3=O)CC2)c1 | inactive |
